Compound activity deposited in PubChem BioAssay by National Center for Advancing Translational Sciences (NCATS).
IL-1B inflam inh: inflammasome signaling inhibition, IL-1 beta readout | actives 4.7% (n = 360,000) | activity change, % at 57.5 µM | THP-1 LPS/ATP IL-1B secretion, AlphaLISA, 16 h; hits give low values; in the data active means activity change below about -50%; inconclusive means mostly about -30% to -49%
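THP-1 cells pretreated 1 hr with compounds (up to 57.5 uM final), then stimulated with LPS (250 ng/mL final) plus ATP (1.25 mM final); secreted IL-1B measured by AlphaLISA after 16 hr, decreased signal indicating inhibition.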
TDP1 cell noCPT: qHTS for Inhibitors of human tyrosyl-DNA phosphodiesterase 1 (TDP1): qHTS in cells in absence of CPT; DT40 Tdp1-/- hTDP1 cells, no CPT, ATP luminescence, 48 h; Potency, µM (series often up to 46.2 µM), most hits filed as inhibitors; actives 15% (n = 420,000); further: nearly all actives have a fitted effect of over 55% in size
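A cellular qHTS used chicken DT40 cells lacking endogenous Tdp1 but carrying stably transfected human TDP1. Compounds were applied without camptothecin, and cell growth kinetics were judged by ATP-dependent luminescence after ≥48 hr.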
HT1080 IDH1KD tx: HT-1080 IDH1 knockdown cell toxicity (counter line) | HT-1080 IDH1 knockdown viability, ATP luminescence, 48 h | Potency, µM (doses to about 46.1 µM), usual class: cytotoxic | actives 2% (n = 360,000) | AID 686971
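After a 2 h attachment period, IDH1KD HT-1080 cells took pin-transferred compound for 48 h at 37 °C; ATP-based luminescence after 10 min room-temperature reagent incubation reported viability.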
TDP1 cell CPT: growth inhibition of DT40 Tdp1-/-;hTDP1 cells with camptothecin (screen for TDP1 inhibitors); actives 12% (n = 420,000); Potency, µM (doses to about 46.2 µM), most hits filed as inhibitors; chicken DT40 Tdp1-/-;hTDP1 cells + 20 nM CPT, ATP luminescence, 48 h; AID 686979; further: nearly all actives have a fitted effect of over 55% in size
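Cell growth measured by CellTiter-Glo luminescence after a minimum 48 h, 37 C compound exposure with 20 nM CPT in Tdp1-knockout DT40 cells stably expressing hTDP1, seeded 400/well; qHTS titration format.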
HT1080NT lethal: kills 2HG-producing HT-1080-NT fibrosarcoma cells; HT-1080-NT fibrosarcoma viability, CellTiter-Glo ATP luminescence, 48 h; Potency, µM (top dose mostly 46.1 µM), most hits filed as cytotoxic; AID 686970; actives 1.6% (n = 360,000);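 further: NT is the 2HG producing partner of a matched IDH1 knockdown line; nearly all actives have a fitted effect of over 55% in size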
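Toxicity toward the 2HG-producing NT line was scored as %Activity, normalised to DMSO and no-cell wells, from CellTiter-Glo luminescence after 48 hours' treatment.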
Hits are given with their value; - = inactive; ? = inconclusive; . = not tested or not shown; [ ] = another dose, or the depositor's remark. Rows were chosen to be rich in hits. Some 19% of all compounds tested hit in one or more screens of this group. Unless noted, the call rests on the fitted dose curve; in most records, active means well fitted curve in the direction sought with a large enough effect; inconclusive means small, poorly fitted or top-dose-only effect, or another doubt; inactive means no such curve, though single readings can be large; an effect the other way counts as inactive or inconclusive.

SMILES	IL-1B inflam inh	TDP1 cell noCPT	HT1080 IDH1KD tx	TDP1 cell CPT	HT1080NT lethal
COc1ccc(S(=O)(=O)Nc2cccc(-c3ccc(N4CCCCCC4)nn3)c2)cc1OC	-	?	-	?	-
Cc1cnc(NC(=O)CCc2ccccc2)s1	-	8.2µM	?	16.4µM	?
CCc1nc(Nc2ccc(OC)c(OC)c2)c2nnn(Cc3ccccc3Cl)c2n1	-65	16µM	?	-	-
COc1ccc(-c2noc(C3CCCN(C(=O)Nc4ccccc4F)C3)n2)cc1 (stereo unspecified)	-	23µM	-	?	-
COC(=O)[C@H](Cc1ccccc1)NC(=O)c1ccc2ccccc2n1	-	-	-	-	-
Cc1ccccc1C1=CCN(c2ncc(NC(=O)c3ccc(Cl)cc3)cc2C(=O)O)CC1	.	23.1µM	.	?	.
N#CCCn1c(=O)c(CCc2ccccc2)nc2cnc(Oc3ccccc3)nc21	.	?	.	-	.
Cc1cccc(CN2C(=O)c3ccccc3Sc3ccc(C(=O)NC4CCCCC4)cc32)c1	.	?	.	-	.
CCOc1cccc(C2CC(=O)Nc3cc(OC)c(OC)cc32)c1 (stereo unspecified)	-	?	-	?	-
CCOC(=O)[C@]12CCC=C1N(CCC1=CCCCC1)C(=O)[C@H](CC(=O)N1CCC(c3ccccc3)CC1)C2	-	18.4µM	?	?	?
O=S(=O)(Nc1ccc(NS(=O)(=O)c2ccccc2)cc1)c1ccccc1	-	?	-	-	-
COc1ccc(C(=O)N[C@H](C(=O)Nc2nc3c(s2)CCCC3)C(C)C)cc1	-	23µM	-	?	-
O=C(Nc1ccc(OCC(F)(F)C(F)F)cc1)c1ccncc1	-	?	-	?	-
Cc1ccc(NS(=O)(=O)c2ccc(C(=O)N3CCN(c4ncccn4)CC3)cc2)cc1	-	7.31µM	-	?	-
O=C1CC(c2ccco2)CC2=C1C1c3ccccc3C(=O)N1c1ccccc1N2 (stereo unspecified)	-94.2	23.1µM	?	?	?
Cc1ccc(Cl)cc1NC(=O)c1ccccc1OCC(=O)Nc1ccc(Cl)cc1	-	5.8µM	-	?	?
COc1ccc(-c2sc3cc4c(cc3c2C#CC2(O)CCCCC2)OCO4)cc1	-	20.6µM	-	18.4µM	-
Cc1ccc(S(=O)(=O)N2CCN(C(=O)c3cc(S(=O)(=O)N4CCOCC4)ccc3Cl)CC2)c(C)c1	-	16.4µM	-	18.4µM	-
CCc1cc(C(=O)N(CC(C)C)c2c(N)n(Cc3ccccc3)c(=O)[nH]c2=O)sc1C	-	-	-	-	-
CCCNC(=O)C1(C)CCCN(C(=O)c2cccnc2Oc2ccccc2)C1 (stereo unspecified)	-	-	-	-	?
O=C(CCCCCn1c(=O)c2sccc2n(Cc2ccccc2Cl)c1=O)NCc1ccc2c(c1)OCO2	.	-	.	-	.
Cc1nc2ccccc2nc1SCC(=O)c1ccccc1	-	7.3µM	-	?	-
CCN(CC)Cc1c(O)ccc2c(=O)c(-c3ccc(Cl)cc3)coc12	-	-	-	?	-
Cc1ccc(C2CC(c3cccs3)=NN2C(=O)CCl)cc1 (stereo unspecified)	-105.8	2.91µM	4.11µM	2.59µM	4.61µM
COc1cc(OC)c(NS(=O)(=O)c2ccc(Cl)c(C(=O)OC(C)C(=O)N3CCCC3)c2)cc1Cl (stereo unspecified)	-	21µM	?	18µM	-
SMILES	IL-1B inflam inh	TDP1 cell noCPT	HT1080 IDH1KD tx	TDP1 cell CPT	HT1080NT lethal
CCN(CCCNC(=O)c1nn(-c2ccc(OC)cc2)c(=O)c2c1c1ccccc1n2C)c1cccc(C)c1	.	?	.	-	.
C=C(c1ccccc1O)n1ccnc1	-	-	-	-	-
CC(C)Cn1c(N)c(C(=O)CSc2nc3ncc(Cl)cc3[nH]2)c(=O)n(C)c1=O	?	16.4µM	-	?	-
O=C(Cn1c(=O)c2c3c(sc2n(Cc2ccccc2)c1=O)CCCC3)NCCO	-	?	-	?	-
Cc1cn(-c2cc(C(=O)Nc3ccc(C)c(NC(=O)C(=O)c4c[nH]c5ccccc45)c3)cc(C(F)(F)F)c2)cn1	-	7.31µM	?	8.2µM	?
Cc1[nH]n(-c2ccccc2)c(=O)c1/C=N/NC(=O)COc1ccccc1[N+](=O)[O-]	-	4.6µM	?	5.8µM	?
Cc1ccc(-n2ncc(C(=O)N3CCN(c4cccc(C)c4C)CC3)c2C2CCNCC2)c(C)c1	.	16µM	.	8.2µM	.
CSc1nc(N2CCOCC2)c2c3c(sc2n1)CCCC3	-	13µM	-[9.24 µM]	?	-
C[C@@H](NC(=O)[C@@H]1Cc2ccccc2CN1)C(=O)Nc1ccc2c(c1)OCO2	-	-	-	-	-
Cc1ccccc1-n1c(SCc2csc(Nc3ccccc3)n2)nnc1-c1cccnc1	-	13µM	-	11.6µM	-
ClCc1csc(-c2ccccc2Cl)n1	-	18µM	-	12µM	-
COc1ccc(CNC(=O)Cn2cnc3c(NCc4ccccc4)ncnc32)cc1	-	5.8µM	16µM	10µM	15µM
O=C(NCCc1ccc(F)cc1)C(=O)NCC(c1cccs1)S(=O)(=O)c1cccs1 (stereo unspecified)	.	26µM	.	?	.
O=C(Nc1nnc(-c2ccco2)o1)c1ccc(N2C(=O)CCC2=O)cc1	-	-	?	-	?
CCCc1ccc(OC(=O)c2sc3ncn(Cc4cccc(F)c4)c(=O)c3c2C)cc1	.	?	.	-	.
CCCCNc1nc(Nc2ccc(C)c(Cl)c2)c2cnn(C)c2n1	-65.6	?	-	23.1µM	?
CO[C@H]1CN(C)C(=O)c2cc(NS(=O)(=O)c3ccccc3)ccc2OC[C@@H](C)N(Cc2ccccn2)C[C@@H]1C	-	-	-	-	-
O=C(c1ccccc1)N1CCc2ccccc21	-	-	-	-	-
COc1ccc(-c2noc(C3CCCN(C(=O)Nc4ccccc4)C3)n2)cc1 (stereo unspecified)	-	?	-	25.9µM	-
N#CC(C#N)c1ccnc2ccccc12	?	-	-	?	-
CC(=O)c1cccc(NC(=O)Cn2c(=O)oc3cc(S(=O)(=O)N4CCCC4)ccc32)c1	-	-	-	-	-
c1ccc(-c2ccc3cnccc3n2)cc1	-	-	-	-	-
Cc1cc(C)cc(NC(=O)C(=O)NCC(c2cccnc2)N2CCOCC2)c1 (stereo unspecified)	.	-	.	-	.
O=S(=O)(NCC(c1cccs1)S(=O)(=O)c1ccccc1)c1ccc(F)cc1 (stereo unspecified)	.	2.3µM	.	1.6µM	.
Cc1oc(-c2ccccc2Cl)nc1CS(=O)(=O)CC(=O)NCCN1CCOCC1	-	-	-	-	-
SMILES	IL-1B inflam inh	TDP1 cell noCPT	HT1080 IDH1KD tx	TDP1 cell CPT	HT1080NT lethal
COc1ccc(Cn2c(SCc3cc(C)ccc3C)nc3cc(OC)c(OC)cc3c2=N)cc1	-96.2	7.31µM	?	8.2µM	?
COc1ccc(C)cc1S(=O)(=O)Nc1ccc2c(c1)N(C(C)=O)CCC2	-	16.4µM	-	25.9µM	-
Cc1ccsc1/C=N/NC(=O)c1nnn(-c2nonc2N)c1-c1ccccc1	-92	-	-	-	-
CCC1CCCCN1CCCNC(=O)C1CCN(Cc2nc(-c3ccc(Cl)cc3)oc2C)CC1 (stereo unspecified)	-90.3	2.59µM	?	3.66µM	18.4µM
CCOC(=O)C[n+]1c(C)csc1C	-	-	-	-	-
Cc1[nH]c2ccccc2c1/C=N/Nc1ccc([N+](=O)[O-])cc1S(=O)(=O)Nc1ccc(Cl)cc1	-	15µM	-	21µM	-
